Test results: PubChem BioAssay (NCATS)
“And” between values parts separate entries of the source, which are not always exact repeats. Equal entries are not always repeated. Inconclusive results are not listed. The source made the active and inactive calls. Calls follow the shape of the dose curve; as a rule, active = well fitted curve in the direction sought with a large enough effect; inconclusive = small, poorly fitted or top-dose-only effect, or another doubt; inactive = no such curve, though single readings can be large; an effect the other way counts as inactive or inconclusive. Where a SMILES comes first, the peptide text is derived from it.

Experiments:
CRL-7250 = normal cell line; assay: Cytotoxic Profiling of Annotated Libraries Using Quantitative High-Throughput Screening (AID 1296008); details: Five cell lines viability, CellTiter-Glo ATP luminescence, 48-72 h; max response: hits give low values; also: nearly all actives have a fitted effect of over 60% in size; also: potency is read from the fitted curve at half-maximal effect; as to max response: % is scaled to controls: 0 for no effect and ±100 for the full control effect
In short: (§1)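 Compounds were pin-transferred onto cells and incubated 48 or 72 hr at 37 degree Celsius, 95% humidity. CellTiter-Glo was added, plates sat 10 min at room temperature, then ATP-coupled luminescence was imaged as the viability read-out.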

HEK293 = assay: as above; details: Five cell lines viability, CellTiter-Glo ATP luminescence, 48-72 h; max response: hits give low values
In short: as §1

HaCat [1] = assay: as above; details: Five cell lines viability, CellTiter-Glo ATP luminescence, 48-72 h; max response: hits give low values
In short: as §1

NIH3T3 [2] = assay: as above; details: Five cell lines viability, CellTiter-Glo ATP luminescence, 48-72 h; max response: hits give low values
In short: as §1

HACAT [3] = assay: qHTS assay to identify novel small-molecules to repurpose for Merkel cell carcinoma treatment (AID 1296009); details: MCC and control cell lines, CellTiter-Glo viability, 72 h; at 44.8 µM (top of the series) unless noted; also: nearly all actives have a fitted effect of over 60% in size
In short: (§2)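 Cells exposed to NPC (8-point) and MIPE (11-point) compound dilutions for 72 hr at 37 degree celsius; viability read by CellTiter-Glo luminescence, normalized to no-cell and DMSO in-plate controls.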

HEK293T = assay: as above; details: MCC and control cell lines, CellTiter-Glo viability, 72 h; series mostly up to 44.8 µM
In short: as §2

NIH3T3 [4] = assay: as above; details: MCC and control cell lines, CellTiter-Glo viability, 72 h; at 44.8 µM (top of the series) unless noted
In short: as §2

C33A = assay: Primary qHTS to identify gynecologic anti-cancer compounds using libraries of approved drugs and bioactive compounds (AID 1345084); details: Gynecologic cancer cell panel viability, ATPlite luminescence, 48 h; series mostly up to 57.5 µM; also: nearly all actives have a fitted effect of over 55% in size; also: potency is read from the fitted curve at half-maximal effect; as to activity change, negative = cytotoxicity: % is scaled to controls: 0 for no effect and ±100 for the full control effect
In short: (§3)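 Cytotoxicity screen measuring ATP content by luciferase luminescence. Each compound is applied at five concentrations for 48 h at 37 C with 5% CO2.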

CAOV3 = assay: as above; details: Gynecologic cancer cell panel viability, ATPlite luminescence, 48 h; series mostly up to 57.5 µM
In short: as §3

CASKI = assay: as above; details: Gynecologic cancer cell panel viability, ATPlite luminescence, 48 h; series mostly up to 57.5 µM
In short: as §3

Es-2 = assay: as above; details: Gynecologic cancer cell panel viability, ATPlite luminescence, 48 h; series mostly up to 57.5 µM
In short: as §3

HeLa = assay: as above; details: Gynecologic cancer cell panel viability, ATPlite luminescence, 48 h; series mostly up to 57.5 µM
In short: as §3

KB-3-1 = assay: Cytotoxic Profiling of Annotated Libraries Using Quantitative High-Throughput Screening (AID 1296008); details: Five cell lines viability, CellTiter-Glo ATP luminescence, 48-72 h; max response: hits give low values; also: nearly all actives have a fitted effect of over 60% in size; also: potency is read from the fitted curve at half-maximal effect; as to max response: % is scaled to controls: 0 for no effect and ±100 for the full control effect
In short: as §1

C=C1C(OC(C)=O)C(=O)C2C(C)(C)C(OC(C)=O)CCC2(C)C1CC(OC(C)=O)/C(C)=C/COC(C)=O (stereo not drawn)
inactive: max response (CRL-7250) 0.124% | outcome (HEK293) | outcome (HaCat [1]) | outcome (NIH3T3 [2]) | outcome (HACAT [3]) inactive [at 17.4 µM] | Potency (HEK293T) | outcome (NIH3T3 [4]) inactive [at 17.4 µM] | Potency (C33A) | Potency (CAOV3) | Potency (CASKI) | Potency (Es-2) | Potency (HeLa)

COC(=O)C1=COC(OC2OC(CO)C(O)C(O)C2O)C2C1CC(OC(=O)C(O)CC(=O)O)C2C (stereo not drawn)
inactive: max response (CRL-7250) -2.72% | outcome (HEK293) | outcome (HaCat [1]) | outcome (NIH3T3 [2]) | outcome (HACAT [3]) inactive [at 17.4 µM] | Potency (HEK293T) | outcome (NIH3T3 [4]) inactive [at 17.4 µM] | Potency (C33A) | Potency (CAOV3) | Potency (CASKI) | Potency (Es-2) | Potency (HeLa)

CC1=CCC2C(C)(CO)CCCC2(CO)C1CO (stereo not drawn)
inactive: outcome (CRL-7250) | outcome (HEK293) | max response (HaCat [1]) -5.9% | outcome (NIH3T3 [2]) | Potency (HEK293T) | outcome (NIH3T3 [4]) | Potency (C33A) | Potency (CAOV3) | Potency (CASKI) | Potency (Es-2) | Potency (HeLa)

CC1(C)NC2N(C1=O)c1ccccc1C2(O)CC(C(=O)O)n1cnc2ccccc2c1=O (stereo not drawn)
inactive: outcome (CRL-7250) | outcome (HEK293) | max response (HaCat [1]) -3.78% | max response (NIH3T3 [2]) -5.13% | Potency (HEK293T) | Potency (C33A) | Potency (CAOV3) | Potency (CASKI) | Potency (Es-2) | Potency (HeLa)

C[C@H]1[C@H](C)CC[C@]2(C(=O)O[C@@H]3O[C@H](CO)[C@@H](O)[C@H](O)[C@H]3O)CC[C@]3(C(=O)O)C(=CCC4[C@@]5(C)CC[C@H](O[C@@H]6O[C@H](CO)[C@@H](O)[C@H](O)[C@H]6O)C(C)(C)C5CC[C@]43C)[C@H]12 (stereo partly drawn)
inactive: max response (CRL-7250) 3.01% | outcome (HEK293) | outcome (HaCat [1]) | max response (NIH3T3 [2]) -5.27% | outcome (HACAT [3]) inactive [at 9.27 µM] | outcome (HEK293T) inactive [at 9.27 µM] | activity change, negative = cytotoxicity (C33A) 2.9% [at 11.6 µM] | activity change, negative = cytotoxicity (CAOV3) 0.882% [at 11.6 µM] | activity change, negative = cytotoxicity (CASKI) 0.925% [at 11.6 µM] | activity change, negative = cytotoxicity (Es-2) -10.9% [at 11.6 µM] | activity change, negative = cytotoxicity (HeLa) 13.2% [at 11.6 µM]

O=C(OCc1cccc(O)c1O[C@@H]1O[C@H](CO)[C@@H](O)[C@H](O)[C@H]1O)C1(O)C(=O)C2C=CC1C1C=CC(=O)C(O)(C(=O)OCc3cccc(O)c3O[C@@H]3O[C@H](CO)[C@@H](O)[C@H](O)[C@H]3O)C21 (stereo partly drawn)
inactive: max response (CRL-7250) -8.04% | outcome (HEK293) | outcome (HaCat [1]) | max response (NIH3T3 [2]) 3.82% | outcome (HACAT [3]) inactive [at 9.27 µM] | outcome (HEK293T) inactive [at 9.27 µM] | activity change, negative = cytotoxicity (C33A) -2.5% [at 11.6 µM] | activity change, negative = cytotoxicity (CAOV3) -10.6% [at 11.6 µM] | activity change, negative = cytotoxicity (CASKI) -17.5% [at 11.6 µM] | activity change, negative = cytotoxicity (Es-2) 2.61% [at 11.6 µM] | activity change, negative = cytotoxicity (HeLa) -8.79% [at 11.6 µM]

CC1NC(=O)CNC(=O)C(C(C)C)NC(=O)C2CCCN2C(=O)C(C(C)C)NC(=O)C(Cc2c[nH]c3ccccc23)NC1=O (stereo not drawn) (cyclo(GAWVPV); configuration not given here)
inactive: outcome (CRL-7250) | outcome (HEK293) | outcome (HaCat [1]) | outcome (NIH3T3 [2]) | outcome (HACAT [3]) inactive [at 17.4 µM] | Potency (HEK293T) | outcome (NIH3T3 [4]) inactive [at 17.4 µM] | Potency (C33A) | Potency (CAOV3) | Potency (CASKI) | Potency (Es-2) | Potency (HeLa)

CC(C)CC(=O)OC[C@H]1O[C@@](COC(=O)CC(C)C)(O[C@H]2O[C@H](CO)[C@@H](O)[C@H](O)[C@H]2O)[C@@H](OC(=O)CC(C)C)[C@@H]1OC(=O)CC(C)C
inactive: max response (CRL-7250) -0.942% | outcome (HEK293) | outcome (HaCat [1]) | outcome (NIH3T3 [2]) | outcome (HACAT [3]) inactive [at 17.4 µM] | Potency (HEK293T) | outcome (NIH3T3 [4]) inactive [at 17.4 µM] | Potency (C33A) | Potency (CAOV3) | Potency (CASKI) | Potency (Es-2) | Potency (HeLa)

C[C@H]1CN(C[C@H](Cc2ccccc2)C(=O)NCC(=O)O)CC[C@@]1(C)c1cccc(O)c1
inactive: max response (CRL-7250) -8.36% | outcome (HEK293) | outcome (HaCat [1]) | outcome (NIH3T3 [2]) | outcome (HACAT [3]) | Potency (HEK293T) | outcome (NIH3T3 [4]) | Potency (C33A) | Potency (CAOV3) | Potency (CASKI) | Potency (Es-2) | Potency (HeLa)

CC[C@H]1OC(=O)[C@H](C)[C@@H](OC2C[C@@](C)(OC)[C@@H](O)[C@H](C)O2)[C@H](C)[C@@H](OC2O[C@H](C)C[C@H](NC)[C@H]2O)[C@](C)(O)C[C@@H](C)CN(C)[C@H](C)[C@@H](O)[C@]1(C)O (stereo partly drawn)
inactive: outcome (CRL-7250) | outcome (HEK293) | outcome (HaCat [1]) | max response (NIH3T3 [2]) -0.0862% | outcome (HACAT [3]) | Potency (HEK293T) | Potency (C33A) | Potency (CAOV3) | Potency (CASKI) | Potency (Es-2) | Potency (HeLa)

CN(C)C/C=C/C(=O)Nc1ccc(C(=O)Nc2cccc(Nc3ncc(Cl)c(-c4c[nH]c5ccccc45)n3)c2)cc1
active: Potency (CRL-7250) 164 nM and 263 nM | Potency (HEK293) 186 nM | Potency (HaCat [1]) 1.84 µM and 1.05 µM | Potency (KB-3-1) 0.184 µM | Potency (NIH3T3 [2]) 1.16 µM and 2.09 µM | Potency (CASKI) 0.794 µM | Potency (Es-2) 1.78 µM | Potency (HeLa) 0.891 µM

CC(=O)OCCC(C)CCC1C(C)(O)CCC2C(C)(C)CCCC21C (stereo not drawn)
inactive: max response (CRL-7250) -8.91% | outcome (HEK293) | max response (HaCat [1]) -0.371% | max response (NIH3T3 [2]) -3.93% | Potency (HEK293T) | Potency (C33A) | Potency (CAOV3) | Potency (CASKI) | Potency (Es-2) | Potency (HeLa)

COc1cc(/C=C/C(=O)OC2[C@H](O)CC(O)(C(=O)O)C[C@H]2O)ccc1O (stereo partly drawn)
inactive: max response (CRL-7250) 3.9% | outcome (HEK293) | outcome (HaCat [1]) | max response (NIH3T3 [2]) -0.19% | outcome (HACAT [3]) | Potency (HEK293T) | Potency (C33A) | Potency (CAOV3) | Potency (CASKI) | Potency (Es-2) | Potency (HeLa)

COc1cc(N2CCC(N(C)C)CC2)ccc1Nc1ncc(Cl)c(Nc2ccccc2P(C)(C)=O)n1
active: Potency (CRL-7250) 2.91 µM and 1.48 µM | Potency (HEK293) 5.17 µM and 1.86 µM | Potency (HaCat [1]) 1.84 µM and 2.34 µM | Potency (KB-3-1) 4.11 µM | Potency (NIH3T3 [2]) 2.06 µM | Potency (CAOV3) 3.55 µM | Potency (CASKI) 7.08 µM | Potency (Es-2) 11.2 µM | Potency (HeLa) 3.16 µM

N#CCc1ccc(O)cc1O[C@@H]1O[C@H](CO)[C@@H](O)[C@H](O)[C@H]1O
inactive: outcome (CRL-7250) | outcome (HEK293) | max response (HaCat [1]) -21.9% | outcome (NIH3T3 [2]) | Potency (HEK293T) | outcome (NIH3T3 [4]) | Potency (C33A) | Potency (CAOV3) | Potency (CASKI) | Potency (Es-2) | Potency (HeLa)
